# Hit rate of the full screen: of about 66,000 compounds, about 960 (1.5%) showed an effect of 50% or more. Many of the other results were omitted from the sample, so strong results are more common in it than they were.
# Tested on: Trypanosoma brucei
# Assay: Trypanosoma brucei 72 hour study
# Assay type: functional, organism-based
# Set-up: scale not given: in the data most compounds retested in dose-response had high values
smiles,measurement,setting,value
CCOC(=O)[C@]12CCCN(Cc3cccs3)C[C@H]1CN(C(C)C)C2.O=C(O)C(F)(F)F.O=C(O)C(F)(F)F,Percent Effect,"30.3 µM, […]",-11.59%
Cc1cc(=O)n2nc(Oc3cccc(I)c3)sc2n1,Percent Effect,"30 µM, 30.03 µM",99.1%
Cc1cc(=O)n2nc(Oc3ccc(Cl)c(C)c3)sc2n1,Percent Effect,"30 µM, 30.03 µM",-32.75%
Cc1cc(=O)n2nc(Oc3cc(Cl)cc(Cl)c3)sc2n1,Percent Effect,"30 µM, 30.03 µM",-23.2%
Cc1cc(=O)n2nc(Oc3cccc(C(N)=O)c3)sc2n1,Percent Effect,"30 µM, 30.03 µM",-16.62%
Cc1cc(=O)n2nc(Oc3ccc(C#N)cc3Cl)sc2n1,Percent Effect,"30 µM, 30.03 µM",98.96%
Cc1cc(=O)n2nc(Oc3ccc(F)c(F)c3)sc2n1,Percent Effect,"30 µM, 30.03 µM",-14.16%
CN1CCCCCC1C(=O)N1CCN(c2ccccc2C#N)CC1 (stereo not given),Percent Effect,"30 µM, 30.03 µM",14.65%
COc1ncccc1CNC(=O)NCc1ccco1,Percent Effect,10 µM,-3.742%
same,Percent Effect,"30.3 µM, […]",11.99%
Cc1ccc(CN2CC[C@H]3[C@H](CC(Cn4cccn4)N3C)C2)s1.O=C(O)C(F)(F)F.O=C(O)C(F)(F)F.O=C(O)C(F)(F)F (stereo not given in full),Percent Effect,"30.3 µM, […]",2.612%
O=C(CC1CC1)N1CC[C@@H]2[C@H](CC1)N(Cc1cccnc1)CCS2(=O)=O.O=C(O)C(F)(F)F.O=C(O)C(F)(F)F,Percent Effect,"30.3 µM, […]",-63.96%
Cc1cccc(OC2CCN(c3nccnc3C#N)CC2)n1,Percent Effect,"30.3 µM, […]",-52.89%
Cc1cccc(OC2CCN(c3ccc(C#N)cn3)CC2)n1,Percent Effect,"30.3 µM, […]",86.54%
Cc1cccc(OC2CCN(c3ncc(C#N)cc3Cl)CC2)n1,Percent Effect,"30.3 µM, […]",2.665%
CCn1cc(NS(=O)(=O)c2ccc(Br)s2)c(C(N)=O)n1,Percent Effect,"30 µM, 30.03 µM",-24.98%
O=C(Nc1cnccn1)[C@H]1CC[C@@H]2[C@@H](CCN2Cc2ccoc2)O1.O=C(O)C(F)(F)F,Percent Effect,"30.3 µM, […]",-117.8%
COc1cc(F)ccc1N(C)Cc1cccnc1,Percent Effect,"30 µM, 30.03 µM",-106.7%
COc1cc(F)ccc1N(C)Cc1ccccn1,Percent Effect,"30 µM, 30.03 µM",73.53%
COc1cc(F)ccc1N(C)Cc1ccncc1,Percent Effect,"30 µM, 30.03 µM",-66.27%
Cc1c(-c2cccs2)nn2c(O)c3c(nc12)CN(C(=O)C1CC1)C3,Percent Effect,"30.3 µM, […]",9.41%
Cc1ccc(N2CCN(C(=O)CCc3n[nH]c(C)c3C)CC2=O)cc1,Percent Effect,"30 µM, 30.03 µM",-42.04%
CS(=O)(=O)N1C[C@@H]2CC[C@H](C1)N(Cc1ccsc1)C2,Percent Effect,"30 µM, 30.03 µM",-69.04%
CC(=O)c1cc(CN2C[C@H]3CC[C@@H]2CN(S(C)(=O)=O)C3)cs1,Percent Effect,"30 µM, 30.03 µM",91.04%
CN(C)S(=O)(=O)N1C[C@@H]2CC[C@H](C1)N(Cc1ccc3nsnc3c1)C2,Percent Effect,"30 µM, 30.03 µM",2.112%
CS(=O)(=O)N1C[C@@H]2CC[C@H](C1)N(Cc1ccc3nsnc3c1)C2,Percent Effect,"30 µM, 30.03 µM",-23.46%
CC(=O)c1cc(CN2C[C@H]3CC[C@@H]2CN(S(=O)(=O)N(C)C)C3)cs1,Percent Effect,"30 µM, 30.03 µM",79.15%
CN(C)S(=O)(=O)N1C[C@@H]2CC[C@H](C1)N(Cc1ccc(F)c(F)c1)C2,Percent Effect,"30 µM, 30.03 µM",-42.84%
CC(C)(C)C(CCO)NC(=O)Nc1ccncc1 (stereo not given),Percent Effect,"30.3 µM, […]",-3.299%
CCOCCCNC(=O)CCCC(=O)n1nc(C)c2ccccc21,Percent Effect,"30 µM, 30.03 µM",-9.537%
COCCCNC(=O)CCn1ncc2c(Cl)cccc21,Percent Effect,"30.3 µM, […]",-21.64%
COCCCNC(=O)CCn1nc(C)c2ccccc21,Percent Effect,"30 µM, 30.03 µM",61.88%
Nc1ccc(C(=O)N2CCCC(C(=O)CCc3ccccc3)C2)cn1 (stereo not given),Percent Effect,"30 µM, 30.03 µM",42.45%
Cn1cc(N2CC3(CCN(Cc4ccoc4)CC3)OCC2=O)cn1.O=C(O)C(F)(F)F,Percent Effect,"30 µM, 30.03 µM",-14.91%
CCOC(=O)c1n[nH]cc1-c1cncn1CCn1nc(C)c(C)c1C.Cl,Percent Effect,"30.3 µM, […]",-11.29%
Cc1ncsc1C(=O)NC1CCN(CC(=O)N(C)c2ccccc2)CC1,Percent Effect,"30 µM, 30.03 µM",32.24%
Cc1ncsc1C(=O)NC1CCN(CC(N)=O)CC1,Percent Effect,"30.3 µM, […]",10.5%
Cc1ncsc1C(=O)NC1CCN(CC(=O)NCc2ccccc2)CC1,Percent Effect,"30 µM, 30.03 µM",57.29%
CC1CCCCN1C(=O)c1coc(COc2cccc3cnccc23)n1 (stereo not given),Percent Effect,"30.3 µM, […]",103.3%
O=C(c1coc(COc2cccc3cnccc23)n1)N1CCCCCC1,Percent Effect,"30.3 µM, […]",-73.19%
O=C(c1coc(COc2cccc3cnccc23)n1)N1CCSCC1,Percent Effect,"30.3 µM, […]",-189.8%
Cc1cccc(N2CCN(C(=O)CCc3c(C)noc3Cl)CC2)c1,Percent Effect,"30.3 µM, […]",55.23%
Cc1noc(Cl)c1CCC(=O)N1CCN(c2ccccc2)CC1,Percent Effect,"30.3 µM, […]",16.11%
Cc1noc(Cl)c1CCC(=O)N1CCN(c2ncccn2)CC1,Percent Effect,"30 µM, 30.03 µM",-22.8%
CN(CCC(O)c1ccccc1)Cc1nc(-c2ccccc2)no1 (stereo not given),Percent Effect,"30.3 µM, […]",-13.82%
same,Percent Effect,"10 mM, 10 mM as filed; unlikely as a test dose",-49.39%
CC(C)CN1CCC2(C1)CN(S(=O)(=O)c1cn(C)cn1)C2.O=C(O)C(F)(F)F.O=C(O)C(F)(F)F,Percent Effect,"30.3 µM, […]",-13.21%
COc1ccccc1CN1CCC(c2nn(CCN)c3nccnc23)C1 (stereo not given),Percent Effect,"30.3 µM, […]",99.59%
NCCn1nc(C2CCN(Cc3ccccc3Cl)C2)c2nccnc21 (stereo not given),Percent Effect,"30.3 µM, […]",22.22%
Cc1ccccc1CN1CCC(c2nn(CCN)c3nccnc23)C1 (stereo not given),Percent Effect,"30.3 µM, […]",24.84%
COCC(=O)N1C[C@@H]2CCCO[C@@H]2[C@H](N(C)Cc2ccco2)C1.O=C(O)C(F)(F)F,Percent Effect,"30 µM, 30.03 µM",-11.7%
O=C(O)C(F)(F)F.O=C1N(Cc2cccc(F)c2)CCC12CCN(c1ccccn1)CC2,Percent Effect,"30.3 µM, […]",-2.034%
COc1ccc2c(c1)[C@@H](CCNC(C)=O)CC(C)(C)O2,Percent Effect,"30.3 µM, […]",-14.03%
CNCC[C@H]1CC(C)(C)Oc2ccc(OC)cc21,Percent Effect,"30.3 µM, […]",-16.4%
CNCC[C@H]1CC(C)(C)Oc2ccc(OCC3CC3)cc21,Percent Effect,"30.3 µM, […]",86.36%
Cc1nc(N(C)C)nc(N2CCC3(CC2)CNC(=O)O3)c1C,Percent Effect,"30 µM, 30.03 µM",-29.71%
CN(C)c1nc2c(c(N3CCC4(CC3)CNC(=O)C4)n1)CCCC2,Percent Effect,"30 µM, 30.03 µM",23.78%
CN(C)c1nc2c(c(N3CCCC4(CC3)CNC(=O)O4)n1)CCCC2 (stereo not given),Percent Effect,"30 µM, 30.03 µM",52.4%
CN(C)S(=O)(=O)N1C[C@@H](OCc2cccnc2)[C@H]2OCCC[C@H]21.O=C(O)C(F)(F)F,Percent Effect,"30 µM, 30.03 µM",-11.52%
CN(Cc1cccc(OC(F)F)c1)Cc1nc2c(cnn2C)c(=O)[nH]1,Percent Effect,"30.3 µM, […]",-25.39%
CN(CCS(=O)(=O)c1cc(Cl)ccc1Cl)CC(=O)Nc1cccc(F)c1,Percent Effect,"30 µM, 30.03 µM",-17.26%
CN(CCS(=O)(=O)c1cc(Cl)ccc1Cl)CC(=O)Nc1ccc(F)cc1,Percent Effect,"30 µM, 30.03 µM",64.98%
CN(CCS(=O)(=O)c1cc(Cl)ccc1Cl)CC(N)=O,Percent Effect,"30 µM, 30.03 µM",-15.71%
CC(=O)NC[C@]1(O)CCN(C(=O)c2ccc3c(c2)OCO3)C[C@H]1O,Percent Effect,"30.3 µM, […]",-26.03%
c1cc2cc[nH]c2c(CC2CN(Cc3cscn3)C2)n1,Percent Effect,"30.3 µM, […]",-15.51%
Cc1cnc(N2CCOCC3(CCN(c4ccccn4)C3)C2)nc1.O=C(O)C(F)(F)F.O=C(O)C(F)(F)F (stereo not given),Percent Effect,"30 µM, 30.03 µM",-35.16%
CC(=O)NCC(=O)N1CCC2(CC1)C(=O)N(CC1CC1)c1ccccc12,Percent Effect,"30.3 µM, […]",-5.541%
CN(C)C1CCCN(C(=O)c2cccc(-c3ncc[nH]3)c2)CC1 (stereo not given),Percent Effect,"30 µM, 30.03 µM",-3.463%
CN(C)[C@H]1CCCCN(C(=O)c2cccc(N3CCS(=O)(=O)CC3)c2)C1,Percent Effect,"30 µM, 30.03 µM",11.69%
CN(C)[C@H]1CCCCN(C(=O)c2cccc(-c3cccc(F)c3)c2)C1,Percent Effect,"30 µM, 30.03 µM",59.87%
COCc1nc2cc(NCc3ccc(C)o3)ccc2o1,Percent Effect,"30 µM, 30.03 µM",13.96%
CCC(C)CNc1ccc2oc(COC)nc2c1 (stereo not given),Percent Effect,"30 µM, 30.03 µM",94.42%
COCc1nc2cc(NCc3ccncc3)ccc2o1,Percent Effect,"30 µM, 30.03 µM",16.85%
Cc1cccc(C(=O)N2CCN(CCC(C)C)CC2)n1,Percent Effect,"30.3 µM, […]",-20.29%
CCCN1Cc2nc(N3CCCC3)ncc2C1=O,Percent Effect,"30 µM, 30.03 µM",35.2%
Cc1nnc2ccc(N3CCC4(CCOC4)C3)nn12 (stereo not given),Percent Effect,"30 µM, 30.03 µM",-17.43%
FC(F)c1nnc2ccc(N3CCC4(CCOC4)C3)nn12 (stereo not given),Percent Effect,"30 µM, 30.03 µM",-51.53%
c1ccc(-c2nnc3ccc(N4CCC5(CCOC5)C4)nn23)cc1 (stereo not given),Percent Effect,"30 µM, 30.03 µM",81.34%
c1cc(-c2n[nH]cc2-c2ccnc(N3CCCCCC3)n2)ccn1,Percent Effect,"30.3 µM, […]",36.75%
CCOC(=O)N1CCN(C(=O)c2sc(-c3ccccc3F)nc2C)CC1,Percent Effect,"30 µM, 30.03 µM",51.23%
Cc1nc(-c2ccccc2F)sc1C(=O)N1CCN(C)CC1,Percent Effect,"30 µM, 30.03 µM",37.21%
CC(=O)N1CCN(C(=O)c2sc(-c3ccccc3F)nc2C)CC1,Percent Effect,"30 µM, 30.03 µM",-46.44%
CC(=O)N1CCO[C@H]2[C@H](OCCCn3cccn3)CC[C@@H]21.O=C(O)C(F)(F)F,Percent Effect,"30.3 µM, […]",-5.128%
COc1cccc(CN(Cc2ccco2)Cc2cnc(C)n2C)c1.O=C(O)CC(O)(CC(=O)O)C(=O)O,Percent Effect,"30.3 µM, […]",15.04%
CN1C[C@@H](C(=O)N(C)C)[C@@]2(CCc3ccccc3C(=O)N2)C1.Cl,Percent Effect,"30.3 µM, […]",-15.68%
CNc1nc(C)c(C(=O)N2CCCCC2CN2CCCCCC2)s1 (stereo not given),Percent Effect,"30 µM, 30.03 µM",17.59%
O=C(O)C(F)(F)F.O=C(O)C(F)(F)F.O=C(c1n[nH]c2c1CN(C1CCOC1)CC2)N1CCOCC1 (stereo not given),Percent Effect,"30.3 µM, […]",0.9809%
CN(C)CCN1C(=O)CCCC12CCCN(C(=O)c1ccncc1)C2.O=C(O)C(F)(F)F.O=C(O)C(F)(F)F (stereo not given),Percent Effect,"30.3 µM, […]",-7.261%
CN(C)CCN1C(=O)CCC12CCCN(C(=O)c1cccnc1)CC2.O=C(O)C(F)(F)F.O=C(O)C(F)(F)F (stereo not given),Percent Effect,"30.3 µM, […]",-25.41%
CN(C)CCN1C(=O)CCC12CCN(C(=O)c1cccnc1)CC2.O=C(O)C(F)(F)F.O=C(O)C(F)(F)F,Percent Effect,"30.3 µM, […]",75.6%
O=C(O)C(F)(F)F.c1coc(CN2CCO[C@H]3[C@H](OCC4CCCC4)CC[C@@H]32)c1,Percent Effect,"30.3 µM, […]",1.448%
Cc1csc(N2CCN(CC(=O)N3CCNC3=O)CC2C)n1 (stereo not given),Percent Effect,10 µM,-102.2%
CC(C)NC(=O)c1ccc2c(c1)nc1n2CCN(C(C)C)C1,Percent Effect,"30 µM, 30.03 µM",-14.37%
CC(C)NC(=O)c1ccc2c(c1)nc1n2CCN(Cc2ccco2)C1,Percent Effect,"30 µM, 30.03 µM",-8.027%
CC(C)NC(=O)c1ccc2c(c1)nc1n2CCN(c2ccccc2)C1,Percent Effect,"30 µM, 30.03 µM",50.34%
